Reference: ChEMBL document CHEMBL1961873, “Compounds: GSK PKIS; Assays: Nanosyn kinase panel” (2012)

molecular target: Misshapen-like kinase 1 (Homo sapiens) (UniProt Q8N4C8); settings: at 1 µM
Sequence (Q8N4C8 whole entry, looked up): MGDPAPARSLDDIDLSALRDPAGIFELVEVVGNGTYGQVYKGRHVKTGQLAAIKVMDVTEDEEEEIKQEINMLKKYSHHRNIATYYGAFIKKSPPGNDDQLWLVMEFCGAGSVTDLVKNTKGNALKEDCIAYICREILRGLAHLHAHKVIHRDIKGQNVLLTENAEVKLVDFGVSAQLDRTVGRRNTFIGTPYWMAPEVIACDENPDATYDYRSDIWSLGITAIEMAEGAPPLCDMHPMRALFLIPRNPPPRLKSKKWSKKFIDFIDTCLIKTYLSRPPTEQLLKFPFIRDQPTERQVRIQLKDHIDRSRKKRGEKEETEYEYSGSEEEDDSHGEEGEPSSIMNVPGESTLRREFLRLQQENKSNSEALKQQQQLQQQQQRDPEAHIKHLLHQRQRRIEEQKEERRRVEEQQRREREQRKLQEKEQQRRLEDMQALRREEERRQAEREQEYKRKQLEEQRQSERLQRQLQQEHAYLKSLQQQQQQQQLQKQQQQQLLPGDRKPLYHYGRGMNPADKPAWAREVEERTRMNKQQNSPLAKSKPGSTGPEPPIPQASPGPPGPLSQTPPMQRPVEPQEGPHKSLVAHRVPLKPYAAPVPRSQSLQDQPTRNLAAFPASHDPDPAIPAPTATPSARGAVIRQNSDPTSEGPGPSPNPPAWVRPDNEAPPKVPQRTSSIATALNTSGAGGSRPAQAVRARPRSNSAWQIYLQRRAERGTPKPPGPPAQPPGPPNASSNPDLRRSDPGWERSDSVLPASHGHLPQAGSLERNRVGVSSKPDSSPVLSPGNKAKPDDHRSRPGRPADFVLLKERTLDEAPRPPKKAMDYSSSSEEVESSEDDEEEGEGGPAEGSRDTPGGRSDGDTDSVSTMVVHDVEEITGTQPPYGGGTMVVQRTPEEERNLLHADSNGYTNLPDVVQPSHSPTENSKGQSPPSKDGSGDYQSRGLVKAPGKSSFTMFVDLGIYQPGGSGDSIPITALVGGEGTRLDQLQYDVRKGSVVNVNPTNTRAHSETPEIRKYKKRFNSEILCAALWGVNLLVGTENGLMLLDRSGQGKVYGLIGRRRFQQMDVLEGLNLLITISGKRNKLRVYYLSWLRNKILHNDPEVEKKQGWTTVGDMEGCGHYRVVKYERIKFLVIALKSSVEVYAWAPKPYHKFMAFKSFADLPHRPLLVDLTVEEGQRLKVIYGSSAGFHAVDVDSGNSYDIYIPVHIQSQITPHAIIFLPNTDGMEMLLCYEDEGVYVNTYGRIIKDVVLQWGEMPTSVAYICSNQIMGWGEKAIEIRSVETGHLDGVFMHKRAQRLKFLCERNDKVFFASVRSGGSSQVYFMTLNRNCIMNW

Compound	inhibition [%]
CCS(=O)(=O)c1ccc(OC)c(Nc2nccc(N(C)c3ccc4c(C)n[nH]c4c3)n2)c1	11.7
Nc1nccc(-c2c(-c3ccc(F)cc3)ncn2CCCN2CCOCC2)n1	7.98
COC(=O)c1ccc2c(c1)C(=Cc1cc(Br)c(O)c(Br)c1)C(=O)N2	75.2
COc1cc2ncnc(Nc3ccc4c(cnn4Cc4ccccc4)c3)c2cc1OC	9.64
O=S(=O)(CCOCc1ccc(-c2ccc3ncnc(Nc4ccc(OCc5cccc(F)c5)c(Cl)c4)c3c2)o1)c1ccccc1	5.66
NC(=O)c1sc(-n2cnc3ccccc32)cc1OCc1ccccc1Br	9.1
NS(=O)(=O)c1cccc(-c2cc3ccncc3cc2OCc2ccccc2)c1	13.4
Cc1cc(Cl)cc2c1NC(=O)C2=NNc1ccc(S(N)(=O)=O)cc1	42.5
Oc1cccc(-c2nc(-c3ccccc3)[nH]c2-c2ccncc2)c1	8.96
COC(=O)Nc1nc2cc(Oc3ccc(NC(=O)Nc4cccc(Br)c4)cc3)ccc2[nH]1	5.66
Nc1nccc(C#Cc2cncnc2Nc2ccc(OCc3cccc(F)c3)c(Cl)c2)n1	6.41
O=C1Nc2ccc(-c3cccnc3)cc2C1=Cc1cc(Br)c(O)c(Br)c1	81.6
Nc1ccc(C#Cc2cncnc2Nc2ccc(OCc3cccc(F)c3)c(Cl)c2)cc1	1.66
NS(=O)(=O)c1cccc(Nc2cc(-c3ccc(F)cc3)n[nH]2)c1	59.5
CCS(=O)(=O)c1ccc(OC)c(Nc2ncc(-c3cccc(OC)c3)o2)c1	16.8
CCn1c(-c2nonc2N)nc2ccc(F)cc21	9.59
O=C1Nc2ccccc2/C1=C/Nc1ccc2[nH]c(=O)[nH]c2c1	64.3
CS(=O)(=O)Nc1cccc(-c2ccc3c(NC(=O)C4CC4)n[nH]c3c2)c1	6.69

molecular target: T1, Serine/threonine-protein kinase 4 (Homo sapiens) (UniProt Q13043); settings: at 0.1 µM;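 further: mean inhibition of MST1, reported as part of the GSK PKIS dataset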
T1 sequence (whole entry): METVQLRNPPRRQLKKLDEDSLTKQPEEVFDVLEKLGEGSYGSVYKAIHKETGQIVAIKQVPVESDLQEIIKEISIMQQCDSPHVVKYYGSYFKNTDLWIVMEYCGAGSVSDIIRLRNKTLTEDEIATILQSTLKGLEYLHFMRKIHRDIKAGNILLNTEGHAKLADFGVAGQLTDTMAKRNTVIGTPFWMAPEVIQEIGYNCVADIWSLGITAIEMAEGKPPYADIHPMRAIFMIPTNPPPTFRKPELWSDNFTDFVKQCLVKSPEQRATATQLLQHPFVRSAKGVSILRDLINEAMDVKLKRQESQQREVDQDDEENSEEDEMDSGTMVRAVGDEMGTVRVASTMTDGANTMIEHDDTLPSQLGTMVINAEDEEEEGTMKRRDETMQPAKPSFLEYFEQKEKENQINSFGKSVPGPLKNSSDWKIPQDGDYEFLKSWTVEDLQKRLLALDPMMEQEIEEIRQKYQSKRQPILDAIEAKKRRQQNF

Compound	inhibition [%]
Nc1nccc(-c2c(-c3ccc(F)cc3)nn3cc(C(F)(F)F)ccc23)n1	0.23
CN1CCN(C(=O)c2ccc(NC(=O)Nc3ccc(N(C)c4ccnc(Nc5ccc(CS(C)(=O)=O)cc5)n4)cc3)cc2)CC1	16.1
CCn1c(-c2nonc2N)nc2c(C#CC(C)(C)O)nc(OCCNC)cc21	3.15
COc1ccc(-c2nn3ncccc3c2-c2ccnc(Nc3cccc(C(F)(F)F)c3)n2)cc1	1.69
Cc1ccc(C(=O)NC2CC2)cc1-c1ccc2[nH]ncc2c1	-2.09
Cc1ccc2c(c1)/C(=N/Nc1ccc(S(N)(=O)=O)cc1)C(=O)N2	16.4
FC(F)(F)c1ccc(-c2nn3ncccc3c2-c2ccnc(Nc3ccc4c(c3)OCCO4)n2)cc1	3.87
NS(=O)(=O)c1ccc(Nc2cc(-c3cccc(O)c3)n[nH]2)cc1	9.01
Cc1cc(O)cc(C)c1/C=C/c1cncc(C(=O)N(C)C)c1	3.39
COc1cc(Nc2nccc(-c3cnn4ncccc34)n2)cc(OC)c1	5.52
COc1cccc(-n2ncc3c(N/N=C/c4ccc(C)cc4)ncnc32)c1	5.34
[O-][S+]1CCN(Cc2ccc(-c3ccc4ncnc(Nc5ccc(OCc6ccccc6)c(Cl)c5)c4c3)o2)CC1	0.8
COc1ccc2ncnc(Nc3ccc(OCc4ccccc4)cc3)c2c1	1.92
CN(C)C(=O)O[C@H]1CN[C@H](C#Cc2cc3ncnc(Nc4ccc(OCc5cccc(F)c5)c(Cl)c4)c3s2)C1	2.1
NS(=O)(=O)c1ccc(NC=C2C(=O)Nc3ccc4ncsc4c32)cc1	74.5
CS(=O)(=O)CCNCc1nc(-c2ccc3ncnc(Nc4ccc(OCc5cccc(C(F)(F)F)c5)cc4)c3c2)cs1	3.31
CCS(=O)(=O)c1ccc(OC)c(Nc2nccc(N(C)c3ccc4c(C)n[nH]c4c3)n2)c1	4.2
Nc1nccc(-c2c(-c3ccc(F)cc3)ncn2CCCN2CCOCC2)n1	3.71
COC(=O)c1ccc2c(c1)C(=Cc1cc(Br)c(O)c(Br)c1)C(=O)N2	3.54
COc1cc2ncnc(Nc3ccc4c(cnn4Cc4ccccc4)c3)c2cc1OC	3.42
O=S(=O)(CCOCc1ccc(-c2ccc3ncnc(Nc4ccc(OCc5cccc(F)c5)c(Cl)c4)c3c2)o1)c1ccccc1	4.3
NC(=O)c1sc(-n2cnc3ccccc32)cc1OCc1ccccc1Br	1.82
NS(=O)(=O)c1cccc(-c2cc3ccncc3cc2OCc2ccccc2)c1	8
Cc1cc(Cl)cc2c1NC(=O)C2=NNc1ccc(S(N)(=O)=O)cc1	4.01
Oc1cccc(-c2nc(-c3ccccc3)[nH]c2-c2ccncc2)c1	5.39
COC(=O)Nc1nc2cc(Oc3ccc(NC(=O)Nc4cccc(Br)c4)cc3)ccc2[nH]1	3.52
